Compounds without any hit were thinned out: in the full panel of roughly 83,000, 20% have a hit.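 Percent growth is the endpoint: 0 to 100 indicates growth inhibition (40 means 60% inhibition), 0 means no net growth, and negative values indicate cell death.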 The source made the active and inactive calls. Rule for the calls: active = growth percent below 10; inactive = the rest.
Each compound was assayed on MDA-MB-468 breast (assay: NCI-60 one-dose screen, 48 h (100 = growth as untreated, 0 = no growth, -100 = all killed)). Conditions: 10 µM unless noted.

Row | Compound | growth
1 | Cc1ccc(S(=O)(=O)Nc2cccc3[nH]c(C(F)(F)F)nc23)cc1 | 5.86% (active)
2 | COc1cc(-c2ccc3ncnc(NCc4ccccc4)c3c2)cnc1OC | 15.8% (inactive)
3 | Cc1[nH]c(C(=O)Nc2ccc(C(N)=O)cc2N2CCOC(C)C2)c(Cl)c1Cl (stereo not given) | 102% (inactive)
4 | CCOC(=O)CC1CSC(c2cccc(Cl)c2)=N1 (stereo not given) | 108% (inactive)
5 | COc1ccc(-c2cc(-c3cc4ccccc4oc3=O)n(-c3ccccc3)n2)cc1 | 87.3% (inactive)
6 | NC(=O)c1ccc[n+](CC(=O)N2CCN(c3cc4c(cc3F)c(=O)c(C(=O)O)cn4C3CC3)CC2)c1 | 87.2% (inactive)
7 | c1ccc2c(NCCCN3CCN(CCCNc4c5ccccc5nc5ccccc45)CC3)c3ccccc3nc2c1 | -73.2% [100 µM] (active)
8 | CN(CCOc1ccc(CC2SC(=O)NC2=O)cc1)c1ccccn1 (stereo not given) | 100% (inactive)
9 | Cn1cc(-c2cc3ncnc(Nc4ccc(CC(=O)Nc5nc(C(C)(C)C)cs5)cc4)c3s2)cn1 | 31.2% (inactive)
10 | C#COc1cccc(Nc2ncnc3cc(NC(=O)[C@H](C)Cl)ccc23)c1 | -11.4% [6.25 µM] (active)
11 | CCOC(=O)NC(=S)n1oc(=O)c2ccccc21 | 106% (inactive)
12 | COc1cccc(NC(=O)c2sc3nc4c(cc3c2N)CCCC4)c1 | 9.67% (active)
13 | CN1CCN(CC#CCOC(=O)CNC(=O)[C@]23CCC(C)(C)C[C@H]2C2=CC[C@@H]4[C@@]5(C)CC[C@H](O)C(C)(C)[C@@H]5CC[C@@]4(C)[C@]2(C)CC3)CC1 | 97.5% (inactive)
14 | Nc1n[nH]c2cccc(C#Cc3cccc(C(=O)Nc4cccc(C(F)(F)F)c4)c3)c12 | 101% (inactive)
15 | CC(=O)CC(c1cccs1)c1c(-c2ccccc2)[nH]c2ccccc12 (stereo not given) | 100% (inactive)
16 | C=C1C(=O)O[C@H]2[C@H]1CC/C(COC(=O)NCCOCCOCC(=O)Nc1ccc(OC)c(C(N)=O)c1O)=C\CC[C@@]1(C)O[C@@H]21 | 17% (inactive)
17 | O=C1CSC(c2c(Cl)cccc2Cl)N1c1nc(Cl)cc(=O)[nH]1 (stereo not given) | 117% (inactive)
18 | N#Cc1c(-c2ccc(Cl)cc2)nc(N=Nc2c(O)[nH]c3ccc(Cl)cc23)nc1N1CCOCC1 | 90.8% (inactive)
19 | CCCCCCC[C@@H](O)CC(=O)N[C@H](CCCCN)C(=O)N[C@H](Cc1c[nH]c2ccccc12)C(=O)NC(CCCCN)C(=O)N[C@H](CC(C)C)C(=O)N[C@H](Cc1ccccc1)C(=O)N[C@H](CCCCN)C(=O)N[C@H](CCCCN)C(=O)N[C@H](CC(C)C)C(=O)N1CCCC1C(=O)N[C@H](CCCCN)C(=O)N[C@H](Cc1ccccc1)C(=O)N[C@H](CC(C)C)C(=O)N[C@H](Cc1c[nH]cn1)C(=O)N[C@H](CC(C)C)C(=O)N[C@H](C)C(=O)N[C@H](CCCCN)C(=O)N[C@H](CCCCN)C(=O)N[C@H](Cc1ccccc1)C(=O)O (stereo not given in full) | -58.2% (active)
20 | COc1ccc(C2NC3=C(CCCC3)C(C#N)(C#N)C2(C#N)C#N)cc1 (stereo not given) | 58% (inactive)

Row | Compound | growth
21 | CCCCC1C(=O)N(c2ccccc2)N(c2ccccc2)C1=O | 99.5% (inactive)
22 | CC1=N[C@@H]2CN(C(=O)OC(C)(C)C)C[C@@H]2n2c1cc1ccccc1c2=O | 111% (inactive)
23 | CCN1CCN(/C(=N\c2sc(-c3ccccc3)nc2-c2ccccc2)c2ccccc2)CC1 | 75.3% (inactive)
24 | N=C(N)c1ccc(-c2ccc(-c3cccs3)s2)cc1F | -77.4% (active)
25 | CCOC(=O)c1cc(N)nc2ccccc12 | 106% (inactive)
26 | COC(=O)c1c2c(c(C)[n+]([O-])c1C)C(=O)C=C(NCc1ccc(F)c(Cl)c1)C2=O | -70.5% (active)
27 | CNC(=O)c1cc(N2CCc3cc(NC(=O)Nc4ccc(N5CCN(C)CC5)c(C(F)(F)F)c4)ccc32)ccn1 | 77.9% (inactive)
28 | O=C(CN1CCN(c2cc3c(cc2F)c(=O)c(C(=O)O)cn3C2CC2)CC1)Nc1ccc(C(=O)/C=C/c2ccccc2)cc1 | 33.8% (inactive)
29 | CCN1C(=O)N(CC)C2C1NC(=S)N2/N=C/c1ccc(C(F)(F)F)cc1 (stereo not given) | 49.4% (inactive)
30 | CN1CCN(c2ccc3c(C(N)=O)c(NC(=O)c4ccc(C(C)(C)C)cc4)sc3c2)CC1 | 90.7% (inactive)
31 | COc1ccc(Cn2cc(Cn3cc(C=C4C(=O)NC(=O)NC4=O)c4ccccc43)nn2)cc1 | 18.5% (inactive)
32 | COc1cc(C(=O)N2CCN(c3cc4c(cc3F)c(=O)c(C(=O)NO)cn4C3CC3)CC2)cc(OC)c1OC | 95.8% (inactive)
33 | Clc1nc2ccccc2cc1Cn1nnc(Cc2ccccc2)n1 | 11.1% (inactive)
34 | CS(=O)(=O)c1ccc(-n2cc(/C=N/O)c(-c3ccccc3)n2)cc1 | 35% (inactive)
35 | CCOC(=O)C/C(=N\Nc1cc(=O)[nH]c2ccc(OC)cc12)C(=O)OCC | 89.1% (inactive)
36 | Nc1nccc(=S)[nH]1 | 109% (inactive)
37 | CCOC(=O)/C=C/C(=O)[C@H](CC(C)C)NC(=O)[C@H](Cc1ccccc1)NC(=O)OCc1ccccc1 | -21.5% (active)
38 | CCC1OC(OC)C=CC1=O (stereo not given) | 100% (inactive)
39 | Cc1cc(N[C@@H]2CCC[C@H](Nc3ccnc4cc(Cl)ccc34)C2)nc(N2CCCCCC2)n1 | -65.8% (active)
40 | O=[N+]([O-])c1ccc(N/N=C\c2ccc(O)cc2O)nc1 | 56% (inactive)
